Data as given in PubChem BioAssay.
Activity calls are given as the source filed them.

Legend:
[1] = test system: Wnt5a (protein binding on small-molecule microarray); assay: small molecules binding Wnt5a protein – biophysical, small-molecule microarray, 635/667 nm fluorescence, primary screen (AID 1142); settings: 635 nm fluorescence, higher = more signal;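 also: fluorescence read at 667 nm with signal to noise per printed feature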
[2] = ATP-based viability of Huh7 replicon cells – cell-based, CellTiter-Glo luminescence, basal, 48 h, cytotoxicity control for HCV replication inhibitor project, primary screen (AID 1143); settings: higher = more signal, called active from +8 up or from −8 down;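 also: Huh7 hepatoma cells carrying a hepatitis C replication reporter with no stimulus; test concentration not given here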
[3] = basal CRE-LacZ reporter activity in PC12 – cell-based, unstimulated, primary screen (AID 1145); settings: no forskolin, luminescence, 4.5 h, higher = more signal, called active from +8 up or from −8 down
[4] = forskolin-driven CRE-LacZ activity in PC12 – cell-based, CRE-LacZ reporter, forskolin-stimulated, primary screen (AID 1146); settings: luminescence, 4.5 h, higher = more signal, called active from +8 up or from −8 down;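 also: PC12 cells with 6xCRE LacZ reporter stimulated by forskolin 10 µM; beta-galactosidase reporter signal reflecting CREB driven transcription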
[5] = target: Streptavidin (Streptomyces avidinii) (UniProt P22629); assay: compounds binding control protein streptavidin – biophysical, small-molecule microarray, 635/667 nm fluorescence, artefact control for SMM compound annotation, primary screen (AID 1147); settings: higher = more signal;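 also: signal reflects streptavidin binding to arrayed compounds as a control protein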
[6] = probe aInhba binding on compound microarray – biochemical, small-molecule microarray, 635/667 nm fluorescence, primary screen (AID 1148); settings: higher = more signal;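 also: score merges 667nm spot fluorescence with signal-to-noise for antibody binding to printed compounds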
[7] = target: Torsin-1A (Homo sapiens) (UniProt O14656); assay: TOR1A wild-type binding on microarray – cell lysate, small-molecule microarray, lysate, 635/667 nm, primary screen (AID 1149); settings: COS7 hTOR1A-WT lysate, 635 nm fluorescence, higher = more signal
[8] = target: Torsin-1A (Homo sapiens) (UniProt O14656); assay: torsin A mutant lysate binding on microarrays – cell lysate, small-molecule microarray, COS7 lysate, 635/667 nm fluorescence, primary screen (AID 1150); settings: COS7 hTOR1A mutant lysate, 635 nm fluorescence, higher = more signal;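 also: score pools 667 nm emission and signal to noise measuring lysate protein binding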
[9] = test system: Sonic hedgehog protein (Shh); assay: Sonic hedgehog microarray binding compounds – biochemical, small-molecule microarray, 635/667 nm fluorescence, primary screen (AID 1151); settings: 635 nm fluorescence, higher = more signal;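 also: Shh protein binding to compounds spotted on small-molecule microarray slides; score combines spot fluorescence intensity with signal-to-noise across triplicate slides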
[10] = optical density shifts of acrAB sulA E. coli – strain DRC41, OD650, 48 h, E. coli filamentation inducer project, primary screen (AID 1152); settings: higher = more signal, called active from +8 up or from −8 down;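 also: E. coli MC1000 strain DRC41 lacking acrAB efflux pump and sulA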
[11] = probe aLefty1 binding on compound microarray – biochemical, small-molecule microarray, 635/667 nm fluorescence, primary screen (AID 1153); settings: higher = more signal;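 also: score merges spot fluorescence with signal-to-noise ratio from the scanned slide images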
[12] = plasmodial surface anion channel blockers, osmotic lysis – cell-based, P. falciparum Indochina, OD700, 1 h, primary screen (AID 1154); settings: P. falciparum Indochina infected RBC osmotic lysis, higher = more signal, called active from +8 up or from −8 down
[13] = plasmodial surface anion channel blockers, osmotic lysis – cell-based, P. falciparum Indochina, OD700, 2 h, primary screen (AID 1155);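 also: lysis reports solute entry through the parasite surface anion channel PSAC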; settings: P. falciparum Indochina infected erythrocytes, higher = more signal, called active from +8 up or from −8 down
[14] = changes in parasitized red cell lysis, either direction – P. falciparum Indochina, OD700, 3 h, PSAC antagonist project, primary screen (AID 1156); settings: P. falciparum-infected erythrocytes, osmotic lysis, higher = more signal, called active from +8 up or from −8 down
[15] = plasmodial surface anion channel blockers, osmotic lysis – cell-based, P. falciparum Indochina, OD700, 18 h, primary screen (AID 1157); settings: P. falciparum Indochina infected erythrocytes, osmotic lysis OD700, 18 h; higher = more signal, called active from +8 up or from −8 down
[16] = S6 kinase pathway phospho-S6 level changes – cell-based, A549, cytoblot, luminescence, serum-stimulated, primary screen (AID 1158); settings: 5 h, higher = more signal;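 also: serum-stimulated A549 lung adenocarcinoma cells; signal is phosphorylated S6 detected by cytoblot immunostaining with HRP secondary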
[17] = target: NADPH oxidase 2 (Homo sapiens) (UniProt P04839); assay: compounds shifting NOX2 Amplex Red fluorescence – cell-based, HEK293-NOX2, PMA-stimulated, NOX inhibitor project, primary screen (AID 1159); settings: 45 min, higher = more signal, called active from +8 up or from −8 down; also: test concentration not given here
[18] = target: NADPH oxidase 4 (Homo sapiens) (UniProt Q9NPH5); assay: compounds shifting NOX4 Amplex Red fluorescence – cell-based, HEK293-NOX4, tetracycline-induced, NOX inhibitor project, primary screen (AID 1160); settings: HEK293-NOX4, Amplex Red H2O2 fluorescence, 45 min; higher = more signal, called active from +8 up or from −8 down
[19] = target: NADPH oxidase 5 (Homo sapiens) (UniProt Q96PH1); assay: compounds shifting NOX5 Amplex Red fluorescence – cell-based, HEK293-NOX5, NOX inhibitor project, primary screen (AID 1161); settings: HEK293-NOX5, ionomycin, 45 min, higher = more signal
Chain of NADPH oxidase 5 (Homo sapiens) (Q96PH1 whole entry, looked up): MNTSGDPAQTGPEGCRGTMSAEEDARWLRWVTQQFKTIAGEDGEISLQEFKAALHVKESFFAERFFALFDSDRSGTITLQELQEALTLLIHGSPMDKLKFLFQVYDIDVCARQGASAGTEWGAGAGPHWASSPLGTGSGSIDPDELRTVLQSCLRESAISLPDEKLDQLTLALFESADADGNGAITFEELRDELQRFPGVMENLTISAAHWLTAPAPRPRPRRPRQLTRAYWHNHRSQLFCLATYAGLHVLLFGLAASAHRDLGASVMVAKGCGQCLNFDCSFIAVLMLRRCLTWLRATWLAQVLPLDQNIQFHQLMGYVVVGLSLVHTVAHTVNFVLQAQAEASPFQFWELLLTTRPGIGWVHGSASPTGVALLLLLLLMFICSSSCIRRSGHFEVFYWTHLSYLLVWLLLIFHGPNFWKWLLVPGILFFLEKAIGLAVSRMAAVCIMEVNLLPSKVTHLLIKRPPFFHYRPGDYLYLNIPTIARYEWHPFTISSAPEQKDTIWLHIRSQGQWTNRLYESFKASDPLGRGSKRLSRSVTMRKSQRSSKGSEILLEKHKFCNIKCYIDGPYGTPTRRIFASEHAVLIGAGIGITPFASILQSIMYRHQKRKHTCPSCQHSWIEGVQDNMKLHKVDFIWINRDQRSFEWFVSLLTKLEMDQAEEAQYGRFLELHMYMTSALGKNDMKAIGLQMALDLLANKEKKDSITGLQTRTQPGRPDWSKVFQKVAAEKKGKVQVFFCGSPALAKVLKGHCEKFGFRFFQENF

Chain of Torsin-1A (Homo sapiens) (O14656 whole entry, looked up): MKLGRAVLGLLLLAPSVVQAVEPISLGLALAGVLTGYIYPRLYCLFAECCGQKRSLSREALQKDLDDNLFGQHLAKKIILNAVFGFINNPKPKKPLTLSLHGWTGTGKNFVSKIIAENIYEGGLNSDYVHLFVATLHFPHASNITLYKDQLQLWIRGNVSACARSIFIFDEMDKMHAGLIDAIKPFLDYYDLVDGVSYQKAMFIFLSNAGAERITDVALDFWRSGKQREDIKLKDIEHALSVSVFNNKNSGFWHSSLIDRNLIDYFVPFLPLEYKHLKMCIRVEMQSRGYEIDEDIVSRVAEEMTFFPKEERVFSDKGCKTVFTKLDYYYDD
Chain of NADPH oxidase 2 (Homo sapiens) (P04839 whole entry, looked up): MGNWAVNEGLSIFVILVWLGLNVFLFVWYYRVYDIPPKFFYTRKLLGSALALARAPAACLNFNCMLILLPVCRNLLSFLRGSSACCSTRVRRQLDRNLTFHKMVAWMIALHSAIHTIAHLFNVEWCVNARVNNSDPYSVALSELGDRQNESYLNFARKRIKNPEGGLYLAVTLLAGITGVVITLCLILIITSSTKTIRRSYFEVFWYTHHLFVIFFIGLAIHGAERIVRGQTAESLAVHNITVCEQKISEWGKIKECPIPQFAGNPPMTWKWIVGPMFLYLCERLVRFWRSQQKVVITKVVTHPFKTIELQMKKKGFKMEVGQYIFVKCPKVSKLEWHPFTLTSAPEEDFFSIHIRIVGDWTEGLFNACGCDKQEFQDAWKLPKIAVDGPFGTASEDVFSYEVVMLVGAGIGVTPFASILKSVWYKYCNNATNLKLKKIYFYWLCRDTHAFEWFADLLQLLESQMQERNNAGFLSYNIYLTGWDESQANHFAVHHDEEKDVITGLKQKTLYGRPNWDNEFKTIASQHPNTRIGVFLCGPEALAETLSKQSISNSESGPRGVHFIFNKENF
Chain of NADPH oxidase 4 (Homo sapiens) (Q9NPH5 whole entry, looked up): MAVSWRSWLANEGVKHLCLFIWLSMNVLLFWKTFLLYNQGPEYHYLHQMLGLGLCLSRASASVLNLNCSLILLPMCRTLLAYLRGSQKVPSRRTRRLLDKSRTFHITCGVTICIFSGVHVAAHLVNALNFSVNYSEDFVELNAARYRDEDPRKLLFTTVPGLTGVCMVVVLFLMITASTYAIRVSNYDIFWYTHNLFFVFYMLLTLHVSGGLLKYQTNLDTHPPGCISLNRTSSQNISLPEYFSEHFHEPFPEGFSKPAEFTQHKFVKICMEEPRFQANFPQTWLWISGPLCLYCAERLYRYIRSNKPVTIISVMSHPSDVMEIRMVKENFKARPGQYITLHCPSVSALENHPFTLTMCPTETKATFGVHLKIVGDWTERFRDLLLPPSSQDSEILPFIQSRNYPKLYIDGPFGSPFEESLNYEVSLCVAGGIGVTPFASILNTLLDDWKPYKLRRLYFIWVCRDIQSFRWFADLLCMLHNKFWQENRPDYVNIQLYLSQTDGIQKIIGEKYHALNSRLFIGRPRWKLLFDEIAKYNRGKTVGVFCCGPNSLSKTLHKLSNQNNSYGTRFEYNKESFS
Chain of Streptavidin (Streptomyces avidinii) (P22629 whole entry, looked up): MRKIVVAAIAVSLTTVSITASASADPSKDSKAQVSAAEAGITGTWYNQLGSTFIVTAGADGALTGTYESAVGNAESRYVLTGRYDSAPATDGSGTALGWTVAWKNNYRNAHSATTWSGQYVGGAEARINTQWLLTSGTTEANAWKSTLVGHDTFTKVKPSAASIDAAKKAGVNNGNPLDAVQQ

## C=C(COC)/C(=C/C[C@H](OC(C)=O)c1ccc(OCCO)cc1)c1cnc2ccccc2c1
[1]
  composite z-score: 0.248
[2]
  z-score: -0.843 (inactive)
[3]
  z-score: 7.3 (inactive)
[4]
  z-score: -0.862 (inactive)
[5]
  composite z-score: 0.864
[6]
  composite z-score: 0.0082
[7]
  composite z-score: 0.654
[8]
  composite z-score: -0.0171
[9]
  composite z-score: 1.99
[10]
  z-score: 1.25 (inactive)
[11]
  composite z-score: 0.199
[12]
  z-score: 13.5 (active)
[13]
  z-score: -0.0743 (inactive)
[14]
  z-score: 1.05 (inactive)
[15]
  z-score: -0.947 (inactive)
[16]
  z-score: -0.117
[17]
  z-score: 1.32 (inactive)
[18]
  z-score: 0.767 (inactive)
[19]
  z-score: -0.593

## C[N+](C)(C)CCCCNC(=O)[C@@H]1C[C@@H]2C(=O)N3CCC[C@H]3C(=O)N2[C@@H]1c1cccc(OCCO)c1
[1]
  composite z-score: 0.256
[2]
  z-score: -3.3 (inactive)
[3]
  z-score: -0.671 (inactive)
[4]
  z-score: -1.62 (inactive)
[5]
  composite z-score: -0.315
[6]
  composite z-score: -0.128
[7]
  composite z-score: 0.725
[8]
  composite z-score: 1.03
[9]
  composite z-score: 1.84
[10]
  z-score: 1.25 (inactive)
[11]
  composite z-score: 0.14
[12]
  z-score: 2.9 (inactive)
[13]
  z-score: -0.732 (inactive)
[14]
  z-score: -2.56 (inactive)
[15]
  z-score: -2.13 (inactive)
[16]
  z-score: 0.326
[17]
  z-score: -1.42 (inactive)
[18]
  z-score: -0.183 (inactive)
[19]
  z-score: -0.87

## CO[C@H]1COC(=O)[C@H](C)COC(=O)[C@H](Cc2ccccc2)NC(=O)CC=C[C@H]1C
[1]
  composite z-score: 0.265
[2]
  z-score: -0.441 (inactive)
[3]
  z-score: 0.707 (inactive)
[4]
  z-score: -0.872 (inactive)
[5]
  composite z-score: -0.0705
[6]
  composite z-score: 0.286
[7]
  composite z-score: 0.715
[8]
  composite z-score: -0.121
[9]
  composite z-score: 1.61
[10]
  z-score: 0.261 (inactive)
[11]
  composite z-score: 0.351
[12]
  z-score: 0.341 (inactive)
[13]
  z-score: -1.39 (inactive)
[14]
  z-score: 0.743 (inactive)
[15]
  z-score: -1.83 (inactive)
[16]
  z-score: 0.376
[17]
  z-score: -0.823 (inactive)
[18]
  z-score: 0.901 (inactive)
[19]
  z-score: -0.0208

## CN(C)CCCC[C@@H]1NC(=O)[C@@H]2C[C@H](C(=O)NCCCCCNC(=O)CS)[C@H](c3ccc(O)cc3)N2C1=O
[1]
  composite z-score: 0.202
[2]
  z-score: 0.0694 (inactive)
[3]
  z-score: -0.667 (inactive)
[4]
  z-score: -1 (inactive)
[5]
  composite z-score: 0.799
[6]
  composite z-score: 0.264
[7]
  composite z-score: 1.4
[8]
  composite z-score: 0.847
[9]
  composite z-score: 2.06
[10]
  z-score: 1.04 (inactive)
[11]
  composite z-score: -0.227
[12]
  z-score: 1.06 (inactive)
[13]
  z-score: -1.21 (inactive)
[14]
  z-score: -3.46 (inactive)
[15]
  z-score: -2.25 (inactive)
[16]
  z-score: 0.209
[17]
  z-score: 0.109 (inactive)
[18]
  z-score: 0.501 (inactive)
[19]
  z-score: 0.398
